ATXN viability: Viability Counterscreen for Primary qHTS for Inhibitors of ATXN expression. S2 cells (HEK-293 line with an ATXN2-luciferase reporter) viability, CellTiter-Fluor protease fluorescence, 24 h. Potency, µM (series often up to 56.7 µM), most hits filed as cytotoxic. 400,000 compounds, 0.49% hits; also: nearly all actives have a fitted effect of over 40% in size
KB-V1 cytotox: qHTS assay for MDR1-selective chemotherapeutics: Primary screen using the drug-selected MDR subline cells KB-V1; KB-V1 MDR cells viability, CellTiter-Glo, 72 h; Potency, µM (top dose mostly 46.1 µM), usual class: cytotoxic; 400,000 compounds, 3.4% hits; AID 1347076, 2019; also: nearly all actives have a fitted effect of over 60% in size
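KB-V1 MDR subline cells in DMEM (phenol-red free, 10% FBS) exposed to compounds in qHTS concentration series for 72 h at 37 degrees C. Viability read by CellTiter-Glo luminescence; concentration-effect curves fitted after normalization and correction.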
HepG2 tox-1: qHTS for Inhibitors of TGF-b: Cytotox Counterscreen | HepG2 CAGA-GFP viability, ATP luminescence, 18 h | Potency, µM (highest dose often 46.1 µM), hits mostly cytotoxic | 410,000 compounds, 0.76% hits
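CellTiter-Glo luminescence gave cytotoxicity after 18 hours at 37 degrees C. The cells were HepG2 CAGA-GFP in 1% FBS DMEM, stimulated with 500 pg/mL TGF-beta after compound addition. %Activity was normalised to no-cell wells (complete cell-killing) and DMSO (no toxicity), and curves were fitted and classified.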
ATXN2 expr inh: Primary qHTS for Inhibitors of ATXN expression; HEK-293 ATXN2-luciferase reporter, luminescence, 24 h; 360,000 compounds, 0.72% hits; AID 1745845, 2022; Potency, µM (series often up to 57 µM), actives largely listed as inhibitors; also: nearly all actives have a fitted effect of over 55% in size
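ATXN2-luciferase reporter cells (luciferase flanked by upstream and downstream ATXN2 gene portions) were treated 24 h at 37 °C with compounds at up to 57 uM. SteadyGlo luminescence gave expression; GF-AFC fluorescence gave viability.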
KB-3-1 cytotox: qHTS assay for MDR1-selective chemotherapeutics: Primary screen using the parental adenocarcinoma cell KB-3-1. KB-3-1 viability, CellTiter-Glo ATP luminescence, 72 h. Potency, µM (doses to about 46.1 µM), actives largely listed as cytotoxic. 400,000 compounds, 1.4% hits. AID 1347075, 2019; also: nearly all actives have a fitted effect of over 60% in size
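KB-3-1 parental drug-naive adenocarcinoma cells in DMEM/10% FBS, incubated 72 h at 37 C with pin-transferred compounds across a concentration series. Viability by CellTiter-Glo luminescence; concentration-response curves fitted after normalization.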
TGFb SMAD3 inh: qHTS for Inhibitors of TGF-b; HepG2 CAGA-GFP TGF-b/SMAD3 reporter, GFP fluorescence, 18 h; TGF-beta stimulated, 500 pg/mL final; Potency, µM (top dose mostly 46.1 µM), actives largely listed as inhibitors; 410,000 compounds, 1.2% hits; also: nearly all actives have a fitted effect of over 65% in size
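HEPG2 CAGA-GFP, 1000 cells/well; 2 h settle, 37 C; cpd via pin tool; TGF-b 500 pg/mL final; 18 h, 37 C; GFP imaging ex488/em500-530; %Activity normalised to -TGF-b and +DMSO controls; CRC fit, curve class.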
TGFb confirm: qHTS for Inhibitors of TGF-b: Confirmation of Cherry Picks | shares compounds with TGFb SMAD3 inh | HepG2 CAGA-GFP TGF-b reporter, GFP fluorescence, 18 h; cells stimulated with TGF-beta, 500 pg/mL | Potency, µM (top dose mostly 46.1 µM), hits mostly inhibitors | 1,600 compounds, 63% hits | AID 720534, 2013; also: nearly all actives have a fitted effect of over 65% in size
HepG2 tox-2: qHTS for Inhibitors of TGF-b: Cytotox Counterscreen for Cherry Picks; shares compounds with TGFb SMAD3 inh; HepG2 CAGA-GFP viability, ATP luminescence, 18 h; cells stimulated with TGF-beta, 500 pg/mL; Potency, µM (top dose mostly 46.1 µM), most hits filed as inhibitors; 1,600 compounds, 27% hits; AID 720535, 2013; also: nearly all actives have a fitted effect of over 70% in size
TGFb CCL64 inh: qHTS for Inhibitors of TGF-b: CCL64 Cells Orthogonal Assay for Cherry Picks | 1,600 compounds, 41% hits | Potency, µM (doses to about 46.1 µM), actives largely listed as inhibitors | CCL64 CAGA-GFP reporter, TGF-b stimulated, GFP fluorescence, 18 h | shares compounds with TGFb SMAD3 inh; also: nearly all actives have a fitted effect of over 65% in size
COP TGFb inh: qHTS for Inhibitors of TGF-b: Hit Validation in HepG2 Cells using COP promoter; shares compounds with TGFb SMAD3 inh; HepG2 COP-GFP TGF-b reporter, GFP fluorescence, 18 h; cells stimulated by added recombinant TGF-beta; Potency, µM (doses to about 46.1 µM), most hits filed as inhibitors; 1,600 compounds, 3% hits; AID 720537, 2013; also: nearly all actives have a fitted effect of over 70% in size
Hits are given with their value; n = inactive; u = inconclusive; x = no result shown. In the library only some 5.9% were active in any assay of this set; here they are far more common. Calls follow the shape of the dose curve; as a rule, active = well fitted curve in the direction sought with a large enough effect; inconclusive = small, poorly fitted or top-dose-only effect, or another doubt; inactive = no such curve, though single readings can be large; an effect the other way counts as inactive or inconclusive.

SMILES | ATXN viability | KB-V1 cytotox | HepG2 tox-1 | ATXN2 expr inh | KB-3-1 cytotox | TGFb SMAD3 inh | TGFb confirm | HepG2 tox-2 | TGFb CCL64 inh | COP TGFb inh
CC(=O)Nc1ncc(Cc2cc(Cl)ccc2Cl)s1 | n | n | n | x | n | u | u | n | n | n
COc1ccc2cc(-c3ccccc3F)ncc2c1 | n | n | n | n | n | u | n | n | n | n
CC1CCCC(C)N1C(=O)Cn1cc(/C=C2/C(=O)Nc3ccccc32)c2ccccc21 (stereo not drawn) | u | n | n | u | n | 6.3µM | u | n | u | n
CC(C)C(=O)N1CCN(c2ccc(NC(=O)c3ccc([N+](=O)[O-])o3)cc2Cl)CC1 | n | u | n | u | u | 7.9µM | 5.8µM | 21µM | u | n
CC(C)(C)CN1CCN(Cc2nc(-c3ccc(F)cc3)cs2)CC1CCO (stereo not drawn) | n | u | n | n | u | u | u | u | n | n
O=C(O)CSc1ncnc2sc(-c3ccccc3)cc12 | n | n | n | n | n | n | x | x | x | x
O=C(Nc1c(Cl)ccc2nsnc12)c1ccc([N+](=O)[O-])o1 | n | u | 13µM | n | u | 10µM | 8.2µM | u | u | u
CCOC(=O)CCc1ccc(NC(=O)/C=C/c2ccc([N+](=O)[O-])o2)cc1 | 8.4µM | u | 10µM | u | u | 4.5µM | 9.2µM | 13µM | u | n
CC(NC(=O)c1ccc(Cl)c(Cl)c1)c1ccc(-c2ccccc2)cc1 (stereo not drawn) | n | n | n | x | n | n | x | x | x | x
Cc1cc2nc(-c3ccc(F)cc3)c(CC(C)(C)C)n2c(C)c1Br | u | n | n | n | n | 10µM | u | u | u | n
O=C1c2cccc(O)c2C(=O)c2c(O)cccc21 | n | x | x | n | x | x | x | x | x | x
c1ccc(Nc2nc(-c3ccncc3)nc3ccccc23)cc1 | n | n | n | n | n | n | n | n | n | n
Cc1ccc(NS(=O)(=O)c2cc3c(cc2Cl)NC(=O)C3)cc1C | x | n | x | x | n | x | x | x | x | x
COc1nc(Nc2nc3ccccc3c(=O)[nH]2)nc2ccc(C)cc12 | u | u | n | n | u | 5.62µM | 4.11µM | 4.11µM | 1.46µM | n
Cc1ccc(NC(=O)/C=C/c2ccc([N+](=O)[O-])s2)c(C)c1 | u | n | 7.9µM | 8.9µM | u | 5µM | u | 10µM | 4.1µM | n
COC(=O)CN1C(C(=O)c2ccccc2)=C(OC(=O)c2ccc(C)cc2)c2ccccc2S1(=O)=O | u | n | n | n | n | u | x | x | x | x

Source: PubChem BioAssay (National Center for Advancing Translational Sciences (NCATS))
